Molecules are shown by their SMILES. Results filed as inconclusive are left out. Calls of active or inactive are those of the source. Calls follow the shape of the dose curve; as a rule, active = well fitted inhibition curve with a large enough effect; inconclusive = small, poorly fitted or top-dose-only effect; inactive = no such curve, though single readings can be large or run the other way.
Potency is read from the fitted curve at half-maximal effect.

The assay is described as follows: qHTS Screen of the MIPE 4.0 Collection Against Ewings Sarcoma (RDES) (AID 1259252). Also: nearly all actives have a fitted effect of over 35% in size.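 As to viability (percent of control): 100% = DMSO-treated cells and 0% = medium-only wells without cells.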 Particulars: RD-ES Ewing sarcoma viability, CellTiter-Glo, 48 h; series mostly up to 45.8 µM; viability (percent of control): at the top concentration. From the text:
There is a large unmet medical need for treatments for Ewing sarcoma, a pediatric sarcoma. We sought to identify compounds that inhibited Ewing sarcoma cells in vitro with the goal to then test promising drugs in two drug combinations in vitro to look for synergistic drug combinations. Promising combinations would then proceed to additional validation, including in vivo testing.
Using the NCATS developed oncology compound library called the Mechanism of Interrogation Plate (MIPE), four Ewing sarcoma cell lines were evaluated (TC32, TC71, RDES, EW8). Compounds, in a 12-point titration series, were incubated with cells for 48 hours and the read out was cell viability (CellTiter-Glo from Promega). These initial experiments were used to select appropriate concentrations of each single agent for subsequent two-drug matrix combinations such that the concentrations in the matrices would span both activity and non-activity.
Cells, in the log phase of growth, were seeded in 5 uL of RPMI plus 5% FBS, […] L-glutamine, 100 U/ml penicillin and 100 ug/ml streptomycin into 1536-well solid-bottom white tissue culture treated Greiner Bio One Plates (789173-F) using a MultiDrop Combi (Thermofisher Scientific) dispenser and a small sterile cassette. One column was media alone to be used as a :"no cells" control. The plates were then covered with sterilized stainless steel gasketed lids from Kalypsys. After allowing cells to attach for 4 hours, 23 nL of test compound or control (negative control DMSO and positive control 9.2 uM Bortezomib-final) were added from a 1536-well polypropylene compound source plate to each well using a 1536 head pin tool from Kalypsys. Cells were then incubated for 48 hours at 37C, 95% relative humidity and 5% CO2. After 48 hours, plates were removed from the incubator and 3 uL of CellTiter-Glo (Promega) was added using an Aurora Flying Reagent Dispenser Bioraptor. Plates were incubated at room temperature for 10 minutes prior to reading the luminescence on the Viewlux (PerkinElmer). The relative luciferase units are used to calculate the percent activity using the activity of DMSO in the cells and no cells columns for normalization of no inhibition and full inhibition respectively.
(In general: qHTS replaces the single test concentration by a dilution series.)
As to `Cc1cc(Nc2cc(N3CCN(C)CC3)nc(Sc3ccc(NC(=O)C4CC4)cc3)n2)n[nH]1`, the Potency is 3.72 µM (active).

As to `CC=C1NC(=O)[C@H]2CSSCCC=C[C@H](CC(=O)N[C@H](C(C)C)C(=O)N2)OC(=O)[C@H](C(C)C)NC1=O`, the Potency is 0.0148 µM (active).

`O=C(O)C1(Cc2cccc(Nc3nccs3)n2)CCC(Oc2cccc(Cl)c2F)CC1` (stereo not given): the Potency was 4.69 µM (active).

Take `CC(NCc1ccc2c(c1)nc(NC(=O)c1ccc(-c3cn[nH]c3)s1)n2CC(C)(C)O)C(C)(C)C` (stereo not given): the Potency is 0.469 µM (active).

As for `O=C(c1ccc(Nc2nccc(-c3cc4ccccc4s3)n2)cc1)N1CCC(N2CCCC2)CC1`, the Potency is 18.7 µM (active).

For the compound `Cn1cncc1[C@@](N)(c1ccc(Cl)cc1)c1ccc2c(c1)c(-c1cccc(Cl)c1)cc(=O)n2C`, the Potency is 7.43 µM (active).

Turning to `COc1cc2c(Oc3ccc(-c4cnc(Nc5ccc(F)cc5)n(C)c4=O)cc3F)ccnc2cc1OCCCN1CCOCC1`, the Potency was 20.9 µM (active).

With `CC(C)C[C@H](NC(=O)CNC(=O)c1cc(Cl)ccc1Cl)B(O)O`, the Potency is 0.264 µM (active).

With `CC(=O)Nc1nc(C)c(-c2ccc(Cl)c(S(=O)(=O)NCCO)c2)s1`, the Potency was 5.9 µM (active).

Take `Fc1cc(-c2cccc3ncc(-c4cnn(C5CCNCC5)c4)nc23)cc(F)c1CN1CCOCC1`: the Potency was 20.9 µM (active).

`CC(C)=CCCC(C)=CCCC(C)=CCSc1ccccc1C(=O)O`: the Potency was 2.35 µM (active).

`O=C(O)c1ccc2c(c1)nc(Nc1cccc(Cl)c1)c1ccncc12`: the Potency is 4.18 µM (active).

In the case of `C=C1C(=CC=C2CCCC3(C)[C@@H]([C@H](C)C=CC=CC(O)(CC)CC)CC[C@@H]23)C[C@@H](O)C[C@@H]1O` (stereo not given in full), the Potency is 18.7 µM (active).

As for `Clc1cccc(-n2nnnc2NCc2ccccc2Oc2ccccn2)c1Cl`, the “viability (percent of control)” value is 125% (inactive).

`C=CC(=O)N1CCC[C@@H](n2nc(-c3ccc(Oc4ccccc4)cc3)c3c(N)ncnc32)C1`: the Potency was 20.9 µM (active).

Consider `Nc1ccc(S(=O)(=O)Nc2ncccn2)cc1`, for which the “viability (percent of control)” value was 122% (inactive).

As to `CCOc1ccccc1OCCNC(C)Cc1ccc(OC)c(S(N)(=O)=O)c1` (stereo not given), the “viability (percent of control)” value was 104% (inactive).

In the case of `O=C(c1cncc(Br)c1)N1CCC(N2CCCC2)CC1`, the “viability (percent of control)” value was 114% (inactive).

In the case of `Nc1nc(Nc2ccc(S(N)(=O)=O)cc2)nn1C(=O)c1c(F)cccc1F`, the Potency was 8.33 µM (active).

Consider `Cc1c(CN2CCN(S(C)(=O)=O)CC2)sc2c(N3CCOCC3)nc(-c3cnc(N)nc3)nc12`, for which the Potency is 0.059 µM (active).

As for `COC(=O)C1=C(C)NC(C)=C(C(=O)OCCN2CCN(C(c3ccccc3)c3ccccc3)CC2)C1c1cccc([N+](=O)[O-])c1` (stereo not given), the “viability (percent of control)” value is 120% (inactive).

Consider `CC[C@H](CO)Nc1nc(NCc2ccccc2)c2ncn(C(C)C)c2n1`, for which the Potency is 16.6 µM (active).

On to `O=C(CCCCCCNC(=O)c1cnc(N(c2ccccc2)c2ccccc2)nc1)NO`, for which the Potency is 5.9 µM (active).

As to `COc1cc(Nc2ncc(F)c(Nc3ccc4c(n3)N(COP(=O)(O)O)C(=O)C(C)(C)O4)n2)cc(OC)c1OC`, the Potency was 11.8 µM (active).

On to `CCN1CCN(CC(=O)Nc2ccc(-c3cccc4c(=O)cc(N5CCOCC5)oc34)c3sc4ccccc4c23)CC1`, for which the Potency was 8.33 µM (active).

For `COc1ccc(C=Cc2cc(OC)c(OC)c(OC)c2)cc1O`, the “viability (percent of control)” value was 25.8% (inactive).

Regarding `Cc1cc(Nc2cc(NC(=O)c3c(Cl)cccc3Cl)ccn2)nc(N)n1`, the Potency is 0.332 µM (active).

For the compound `Nc1ccccc1NC(=O)c1ccc(CNC(=O)OCc2cccnc2)cc1`, the Potency is 9.35 µM (active).

With `Cc1cccc(C=NNc2cc(N3CCOCC3)nc(OCCc3ccccn3)n2)c1`, the Potency is 18.7 µM (active).

For the compound `CC1(C)CC(=O)c2c(C(F)(F)F)nn(-c3ccc(C(N)=O)c(NC4CCC(OC(=O)CN)CC4)c3)c2C1` (stereo not given), the Potency is 0.166 µM (active).

On to `CCN(CC)CCCCNc1ncc2cc(-c3cc(OC)cc(OC)c3)c(NC(=O)NC(C)(C)C)nc2n1`, for which the Potency is 20.9 µM (active).

Regarding `Cc1cnc(Nc2ccc(F)cc2Cl)nc1-c1c[nH]c(C(=O)N[C@H](CO)c2cccc(Cl)c2)c1`, the Potency was 20.9 µM (active).

In the case of `COc1ccc2c(OCc3nnc4ccc(-c5ccccc5)nn34)ccnc2c1`, the “viability (percent of control)” value was 131% (inactive).

In the case of `Cc1cc(Nc2cc(N3CCN(C)CC3)nc(C=Cc3ccccc3)n2)n[nH]1`, the Potency is 5.4 µM (active).

Turning to `CC(=O)SC[C@@H](C)C(=O)N1CCC[C@H]1C(=O)N[C@@H](Cc1ccccc1)C(=O)O`, the “viability (percent of control)” value was 111% (inactive).

For `Cc1nc(N)ncc1-c1nc(N2CCOCC2)c2sc(C(C)(C)O)cc2n1`, the Potency was 1.66 µM (active).

`CN(C)c1nc(Cc2ccc(NC(=O)c3ccc4ccccc4c3)cc2)nc(Cl)c1CC(=O)O`: the “viability (percent of control)” value was 130% (inactive).

Regarding `C1=CCOCc2cc(ccc2OCCN2CCCC2)Nc2nccc(n2)-c2cccc(c2)OCC1`, the Potency was 5.9 µM (active).

As to `O=C(C=Cc1c(C(=O)O)[nH]c2cc(Cl)cc(Cl)c12)Nc1ccccc1`, the “viability (percent of control)” value is 100% (inactive).

Consider `CC[C@@H]1C(=O)N(C)c2cnc(Nc3ccc(C(=O)NC4CCC(N5CCN(CC6CC6)CC5)CC4)cc3OC)nc2N1C(C)C` (stereo not given in full), for which the Potency is 0.105 µM (active).

Source of the values: PubChem BioAssay (NCATS).
